Data as given in PubChem BioAssay (EPA / NIEHS).
Records with an inconclusive call do not appear. Active and inactive are the calls of the source. The calls were made as follows, unless noted: active = hit-call score of the fitted dose curve at least 0.9, where 1 is the maximum; inactive = score below 0.9.

Columns and labels:
TTR (gene 7276) = experiment: CCTE_GLTED_hTTR_0.125uM: CCTE's human Transthyretin (hTTR) Inhibition Assay, with 0.125uM TTR, Great Lakes Toxicology and Ecology Division (GLTED) Lab (AID 2284431);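 also: hits lower the fluorescence signal relative to DMSO baseline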
Summary of the method: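 TTR at 0.125uM incubated 2 h with test chemical; displacement of bound ANSA read by fluorescence (ex 380, em 475). Activity is signal loss versus DMSO baseline.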

[1] = CCTE_Mundy_HCI_iCellGluta_NOG_NeuronCount: CCTE's Neurite Outgrowth Assay in iCellGluta cells for Neuron Count, Mundy Lab (AID 2284340; active = hit-call score of the fitted dose curve at least 0.9, where 1 is the maximum;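 also: cells fixed about 48 h after compound addition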)
Summary of the method: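 Neuron count read by automated high-content imaging of Hoechst 33342 and betaIII-tubulin/Alexa Fluor-488 labelling in human iPSC glutamatergic neurons. Activity fitted relative to DMSO.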

[2] = test system: SRY-box transcription factor 17 (SOX17) Protein Expression, Deisenroth Lab, SOX17 (gene 64321); experiment: CCTE_Deisenroth_DEVTOX-GLR_legacy_Sox17: (Legacy) CCTE's DevTox GLR-Endo Assay Evaluation of SRY-box transcription factor 17 (SOX17) Protein Expression, Deisenroth Lab (AID 2284341); settings: actives raise or lower the signal
Summary of the method: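 Percent SOX17-positive cells, scored by high-content imaging as mean intensity exceeding pluripotent-control median by 5x BMAD, divided by cell count. Human RUES2-GLR endoderm differentiation, 48 h, two exposures 24 h apart, 1 nM–200 uM; DMSO-referenced bidirectional fitting.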

[3] = CCTE_Mundy_HCI_iCellGluta_NOG_NeuriteCount: CCTE's Neurite Outgrowth Assay in iCellGluta cells for Neurite Count, Mundy Lab (AID 2284342; active = hit-call score of the fitted dose curve at least 0.9, where 1 is the maximum;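 also: chemical exposure about 48 hours starting 2 hours after plating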)
SERPINA7 (gene 6906) = experiment: CCTE_GLTED_hTBG: CCTE's human Thyroxine-binding Globulin (TBG) Inhibition Assay, Great Lakes Toxicology and Ecology Division (GLTED) Lab (AID 2284343; active = hit-call score of the fitted dose curve at least 0.9, where 1 is the maximum;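 also: active chemicals lower fluorescence versus DMSO baseline by displacing probe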)
Summary of the method: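 Cell-free binding assay in which human TBG is incubated with test chemical for 2 hours and displacement of the fluorescent probe ANSA is read at 380 nm excitation/475 nm emission. Activity is fitted against DMSO as the negative control.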

[4] = test system: SRY-box transcription factor 2 (SOX2) Protein Expression, Deisenroth Lab, SOX2 (gene 6657); experiment: CCTE_Deisenroth_DEVTOX-GLR_legacy_Sox2: (Legacy) CCTE's DevTox GLR-Endo Assay Evaluation of SRY-box transcription factor 2 (SOX2) Protein Expression, Deisenroth Lab (AID 2284346)
Summary of the method: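 RUES2-GLR human pluripotent cells were differentiated for 48 h with two chemical doses 24 h apart, over 1 nM-200 uM. Sox2+ cells were those above 5x BMAD of the endoderm-control median; percent Sox2+ minus the 0.2% DMSO median was used, from n=4 replicates.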

[5] = test system: SRY-box transcription factor 2 (SOX2) Protein Expression, Deisenroth Lab, SOX2 (gene 6657); experiment: CCTE_Deisenroth_DEVTOX-GLR_Endo_SOX2: CCTE's DevTox GLR-Endo Assay Evaluation of SRY-box transcription factor 2 (SOX2) Protein Expression, Deisenroth Lab (AID 2284412; active = hit-call score of the fitted dose curve at least 0.9, where 1 is the maximum)
Summary of the method: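 RUES2-GLR human pluripotent cells were seeded 24 h, then differentiated 48 h with two chemical exposures 24 h apart. Cells were fixed, nuclei stained and imaged by high-content microscopy. Endpoint is %SOX2+ cells over cell count, minus 0.2% DMSO control; 10-point series 1 nM–200 uM.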

[6] = test system: SRY-box transcription factor 17 (SOX17) Protein Expression, Deisenroth Lab, SOX17 (gene 64321); experiment: CCTE_Deisenroth_DEVTOX-GLR_Endo_SOX17: CCTE's DevTox GLR-Endo Assay Evaluation of SRY-box transcription factor 17 (SOX17) Protein Expression, Deisenroth Lab (AID 2284413)
Summary of the method: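 RUES2-GLR human pluripotent cells were differentiated toward endoderm for 48 h and received two compound doses 24 h apart (1 nM - 200 uM, 10 points). High-content imaging of fixed cells gave the percent SOX17+ cells per cell count, expressed as percent change versus 0.2% DMSO.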

[7] = test system: Brachyury (BRA) Protein Expression, TBXT (gene 6862); experiment: CCTE_Deisenroth_DEVTOX-GLR_Endo_BRA: CCTE's DevTox GLR-Endo Assay Evaluation of Brachyury (BRA) Protein Expression, Deisenroth Lab (AID 2284417)
Summary of the method: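 Endpoint is the fraction of BRA reporter-positive cells over total nuclei, corrected by subtracting the 0.2% DMSO value. Chemicals (1 nM - 200 uM, 10 points) were dosed twice during 48 h differentiation of RUES2-GLR cells, read by imaging.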

[8] = CCTE_Deisenroth_DEVTOX-GLR_Endo_CellCount: Viability Assessment in CCTE's DevTox GLR-Endo Assay, Deisenroth Lab (AID 2284420)
Summary of the method: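 Percent change in nuclear-stain cell counts versus 0.2% DMSO, from high-content imaging over 5 fields per well. Over a 48 h endoderm differentiation, RUES2-GLR cells received two doses 24 h apart across a 1 nM–200 uM series, with n=4.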

[9] = test system: SRY-box transcription factor 17 (SOX17) Protein Expression, Deisenroth Lab, SOX17 (gene 64321); experiment: CCTE_Deisenroth_DEVTOX-GLR_Pluri_SOX17: CCTE's DevTox GLR-Pluri Assay Evaluation of SRY-box transcription factor 17 (SOX17) Protein Expression, Deisenroth Lab (AID 2284427; active = hit-call score of the fitted dose curve at least 0.9, where 1 is the maximum)
Summary of the method: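 The endpoint is SOX17+ cells as a fraction of cell count, corrected for the 0.2% DMSO control and obtained by high-content fluorescence imaging of fixed cells. Cells were RUES2-GLR under a 48-hour endoderm differentiation, dosed twice at 24-hour intervals over 1 nM–200 uM.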

[10] = test system: SRY-box transcription factor 2 (SOX2) Protein Expression, Deisenroth Lab, SOX2 (gene 6657); experiment: CCTE_Deisenroth_DEVTOX-GLR_Pluri_SOX2: CCTE's DevTox GLR-Pluri Assay Evaluation of SRY-box transcription factor 2 (SOX2) Protein Expression, Deisenroth Lab (AID 2284428)
Summary of the method: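 Percent SOX2+ cells (SOX2+ count per total cells, fluorescent imaging) in RUES2-GLR human pluripotent line, expressed relative to 0.2% DMSO. Compounds dosed twice at 24 h intervals during 48 h, 1 nM - 200 uM, 10 concentrations.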

[11] = test system: Brachyury (BRA) Protein Expression, Deisenroth Lab, TBXT (gene 6862); experiment: CCTE_Deisenroth_DEVTOX-GLR_Pluri_BRA: CCTE's DevTox GLR-Pluri Assay Evaluation of Brachyury (BRA) Protein Expression, Deisenroth Lab (AID 2284429; active = hit-call score of the fitted dose curve at least 0.9, where 1 is the maximum)
Summary of the method: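 RUES2-GLR human pluripotent cells differentiated 48 hours with two chemical exposures 24 hours apart, 10-point series 1 nM–200 uM. Fixed, nuclear-stained, imaged; endpoint is percent BRA+ cells minus 0.2% DMSO control.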

[12] = CCTE_Deisenroth_DEVTOX-GLR_Pluri_CellCount: Viability Assessment in CCTE's DevTox GLR-Pluri Assay Evaluation of Total Cell Counts, Deisenroth Lab (AID 2284430)
Summary of the method: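 RUES2-GLR human pluripotent cells, seeded 24 h, then differentiated 48 h with two chemical exposures 24 h apart; 10-point series 1 nM - 200 uM. Fixed, nuclear-stained, imaged (5 fields/well); nuclei count as % change vs 0.2% DMSO.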

[13] = VALA_TUBIPS_Antagonist_CellCount: Viability Assessment in the VALA Sciences human iPS-derived Endothelial Tubule Formation (TUBIPS) Antagonism Assay (AID 2284335; active = hit-call score of the fitted dose curve at least 0.9, where 1 is the maximum)
[14] = VALA_TUBIPS_Agonist_CellCount: Viability Assessment in the VALA Sciences human iPS-derived Endothelial Tubule Formation (TUBIPS) Agonism Assay (AID 2284338; active = hit-call score of the fitted dose curve at least 0.9, where 1 is the maximum)
[15] = VALA_MIGHUV1_ScratchOnly_WoundArea: VALA Sciences human Umbilical Vein Endothelial Cell Migration (MIGHUV) Assay, Area of Scratch Wound Inhibited Recovery (AID 2284336; active = hit-call score of the fitted dose curve at least 0.9, where 1 is the maximum)
Summary of the method: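 HUVEC monolayers (9000 cells/well) were scratched after 24 h, dosed within 30 min (six concentrations, triplicate, 0.1% DMSO), allowed 24 h recovery, then fixed. Hoechst-stained nuclei in the wound imaged; cytochalasin D as reference.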

[16] = VALA_TUBHUV_Agonist_TubuleLength: VALA Sciences human Umbilical Vein Endothelial Tubule Formation (TUBHUV) Agonism Assay (AID 2284337; active = hit-call score of the fitted dose curve at least 0.9, where 1 is the maximum)
Summary of the method: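 HUVEC co-cultured with fibroblasts (1:3) 3 days in 10 ng/ml VEGF, then 3 days with compound plus VEGF; 0.1 % DMSO neutral control. Fixed, nuclear and CD31 stained; tubule length by fluorescence imaging.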

Measured: AC50

CC=Cc1ccc(O)c(OC)c1
active: TTR (gene 7276) 13.6 µM

CC(=O)Oc1ccccc1C(=O)O
active: SERPINA7 (gene 6906) 22.8 µM
inactive: [1] | [2] | [3] | [4] | [5] | [6] | [7] | [8] | [9] | [10] | [11] | [12]

C=CCOC(=O)c1ccccc1C(=O)OCC=C
active: SERPINA7 (gene 6906) 19.5 µM

COc1cccc2c1C(=O)c1c(O)c3c(c(O)c1C2=O)C[C@@](O)(C(=O)CO)C[C@@H]3O[C@H]1C[C@H](N)[C@H](O)[C@H](C)O1
active: [2] 4.93 µM | [4] 0.107 µM | [5] 2.25 µM | [6] 5.85 µM | [7] 0.0902 µM | [8] 0.00878 µM | [9] 0.27 µM | [10] 0.0073 µM | [11] 0.00927 µM | [12] 0.00758 µM

Nc1ccc(S(=O)(=O)c2ccc(N)cc2)cc1
active: SERPINA7 (gene 6906) 50 µM

COc1cc(S(=O)(=O)O)c(C)cc1N=Nc1c(O)ccc2cc(S(=O)(=O)O)ccc12
active: SERPINA7 (gene 6906) 35 µM | TTR (gene 7276) 30.8 µM

O=c1[nH]cc(F)c(=O)[nH]1
active: [2] 8.47 µM | [4] 22 µM | [5] 34.3 µM | [6] 9.06 µM | [7] 20.3 µM | [8] 5.89 µM | [9] 7.95 µM | [10] 7.1 µM | [11] 7.54 µM | [12] 8.12 µM

CCOC(=O)C(C)(C)Oc1ccc(Cl)cc1
active: SERPINA7 (gene 6906) 24.9 µM

Cc1ccc(C)c(O)c1C
active: SERPINA7 (gene 6906) 33.1 µM | TTR (gene 7276) 21.9 µM

CC1=C(/C=C/C(C)=C/C=C/C(C)=C/CO)C(C)(C)CCC1
active: [2] 33.5 µM | [4] 55.7 µM | [6] 33.6 µM | [7] 66 µM | [8] 34.7 µM | [9] 39.3 µM | [10] 19.8 µM | [11] 26.8 µM | [12] 29.4 µM

COC(=O)c1ccc(O)cc1
inactive: [13] | [14]

C=CCc1ccc(O)c(OC)c1
active: TTR (gene 7276) 26.1 µM

CCCCC(CC)COC(=O)CC(C(=O)OCC(CC)CCCC)S(=O)(=O)O (configuration not stated)
active: [15] 74.5 µM | [16] 14.9 µM | [14] 77.8 µM | SERPINA7 (gene 6906) 1.95 µM | TTR (gene 7276) 1.62 µM
inactive: [13]

OC[C@@H](O)[C@@H](O)[C@H](O)[C@H](O)CO
inactive: [13] | [16] | [14] | [3]

Oc1ccc2ccccc2c1N=Nc1ccccc1
active: [14] 31.9 µM | SERPINA7 (gene 6906) 22.2 µM | TTR (gene 7276) 1.37 µM
inactive: [13] | [15] | [16]

Cc1c(C(=O)O)c(O)cc2c1C(=O)c1c(O)c([C@@H]3O[C@H](CO)[C@@H](O)[C@H](O)[C@H]3O)c(O)c(O)c1C2=O
active: TTR (gene 7276) 10.1 µM

C[Si]1(C)O[Si](C)(C)O[Si](C)(C)O[Si](C)(C)O1
inactive: [1] | [3]

CCCc1cc(=O)[nH]c(=S)[nH]1
inactive: [15] | [16] | [14] | [2] | [4] | [6] | [7] | [8] | [9] | [10] | [11] | [12]

C[C@]12C=CC(=O)C=C1CC[C@@H]1[C@@H]2C(=O)C[C@@]2(C)[C@H]1CC[C@]2(O)C(=O)CO
inactive: TTR (gene 7276)

COc1ccc2c(c1)c(CC(=O)O)c(C)n2C(=O)c1ccc(Cl)cc1
active: [2] 15.5 µM | SERPINA7 (gene 6906) 1.71 µM | [4] 17 µM | [5] 6.34 µM | [6] 16 µM | [7] 12.5 µM | [8] 10.1 µM | [9] 2.61 µM | [10] 6.52 µM | [11] 6.56 µM | [12] 4.99 µM | TTR (gene 7276) 1.93 µM

O=c1c(O)c(-c2ccc(O)c(O)c2)oc2cc(O)cc(O)c12
inactive: [13] | [15] | [16]

Cc1cc(NC(=O)C(=O)O)cc(C)c1Oc1ccc(O)c2c1CCC2
active: SERPINA7 (gene 6906) 0.667 µM | TTR (gene 7276) 0.344 µM
inactive: [15] | [14]

Cc1cccc(C)c1O
active: TTR (gene 7276) 33.4 µM

Cc1cccc(Nc2cc(Cl)nc(SCC(=O)O)n2)c1C
active: SERPINA7 (gene 6906) 22 µM | TTR (gene 7276) 3.12 µM
